Measured values published in PubChem BioAssay (NCATS).
Inconclusive results are not listed. The source made the active and inactive calls. Calls come from the whole dose curve; as a rule, active = well fitted curve in the direction sought with a large enough effect; inconclusive = small, poorly fitted or top-dose-only effect, or another doubt; inactive = no such curve, though single readings can be large; an effect the other way counts as inactive or inconclusive.

Key:
Es-2 = assay: Primary qHTS to identify gynecologic anti-cancer compounds using libraries of approved drugs and bioactive compounds (AID 1345084); conditions: Gynecologic cancer cell panel viability, ATPlite luminescence, 48 h; series mostly up to 57.5 µM; note: nearly all actives have a fitted effect of over 55% in size
Procedure, shortened: (§1)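 In this quantitative HTS, cell killing is estimated from loss of ATP-dependent luciferase light. Cells see five compound concentrations over a 48 h exposure.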

HeLa = assay: as above; conditions: Gynecologic cancer cell panel viability, ATPlite luminescence, 48 h; series mostly up to 57.5 µM
Procedure, shortened: as §1

Hek293T = assay: as above; conditions: Gynecologic cancer cell panel viability, ATPlite luminescence, 48 h, control line for the selectivity index; series mostly up to 57.5 µM
Procedure, shortened: as §1

JEG-3 = assay: as above; conditions: Gynecologic cancer cell panel viability, ATPlite luminescence, 48 h; series mostly up to 57.5 µM
Procedure, shortened: as §1

OV90 = assay: as above; conditions: Gynecologic cancer cell panel viability, ATPlite luminescence, 48 h; series mostly up to 57.5 µM
Procedure, shortened: as §1

PA-1 = assay: as above; conditions: Gynecologic cancer cell panel viability, ATPlite luminescence, 48 h; series mostly up to 57.5 µM
Procedure, shortened: as §1

Tov-21-G = assay: as above; conditions: Gynecologic cancer cell panel viability, ATPlite luminescence, 48 h; series mostly up to 57.5 µM
Procedure, shortened: as §1

Tov112D = assay: as above; conditions: Gynecologic cancer cell panel viability, ATPlite luminescence, 48 h; series mostly up to 57.5 µM
Procedure, shortened: as §1

[1] = Drug repurposing screens with cells derived from glioblastoma tumor samples (AID 1345199); conditions: GBM patient neurospheres viability, ATP luminescence, 48 h; note: nearly all actives have a fitted effect of over 40% in size
Procedure, shortened: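 Primary testing used CD133+ neurospheres from four GBM patients, seven concentrations, 48 h exposure and ATP-based viability; confirmation added three slower-growing patient lines.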

SKOV3 = assay: Primary qHTS to identify gynecologic anti-cancer compounds using libraries of approved drugs and bioactive compounds (AID 1345084); conditions: Gynecologic cancer cell panel viability, ATPlite luminescence, 48 h; series mostly up to 57.5 µM; note: nearly all actives have a fitted effect of over 55% in size
Procedure, shortened: as §1

[2] = at 21.2 µM (top of the series), tumour line B
[3] = at 21.2 µM (top of the series), tumour line D
[4] = at 21.3 µM (top of the series), tumour line A
[5] = at 45.9 µM (top of the series), tumour line B
[6] = at 46.1 µM (top of the series), tumour line C
[7] = at 45.9 µM (top of the series), tumour line D
[8] = at 20 µM (top of the series), tumour line C
% is set by controls: 0 for no effect and ±100 for the full control effect; potency is the fitted concentration of half-maximal effect.

Nc1ccc(C(=O)NCC(=O)O)cc1
inactive: Potency (Es-2) | Potency (HeLa) | Potency (Hek293T) | Potency (JEG-3) | Potency (OV90) | Potency (PA-1) | Potency (Tov-21-G) | Potency (Tov112D) | activity, negative = cell killing [1, 2] -7.61% | activity, negative = cell killing [1, 3] -13.9% | activity, negative = cell killing [1, 4] -13.3%

C[C@H]1[C@H]2CC[C@H]3[C@@H]4CC=C5C[C@@H](N(C)C)CC[C@]5(C)[C@H]4CC[C@]23CN1C
inactive: Potency (Es-2) | Potency (HeLa) | Potency (Hek293T) | Potency (JEG-3) | Potency (PA-1) | Potency (Tov112D) | activity, negative = cell killing [1, 5] 0.435% | activity, negative = cell killing [1, 6] -23.5%
active: Potency (OV90) 15.8 µM

O=C(Nc1cccc(C2=NCCN2)c1)Nc1cccc(C2=NCCN2)c1
inactive: Potency (Es-2) | Potency (HeLa) | Potency (Hek293T) | Potency (JEG-3) | Potency (OV90) | Potency (PA-1) | Potency (Tov112D) | activity, negative = cell killing [1, 5] 7.96% | activity, negative = cell killing [1, 7] -22.5% | activity, negative = cell killing ([1]; at 46 µM (top of the series), tumour line A) 2.01% | activity, negative = cell killing [1, 6] -6.35%

CNCCc1ccccn1
inactive: Potency (Es-2) | Potency (HeLa) | Potency (Hek293T) | Potency (JEG-3) | Potency (OV90) | Potency (PA-1) | Potency (Tov-21-G) | Potency (Tov112D) | activity, negative = cell killing [1, 8] -4.84% | activity, negative = cell killing [1, 2] -4.42% | activity, negative = cell killing [1, 3] -9.97%

CC(=O)O[C@]1(C(C)=O)CC[C@H]2[C@@H]3C=C(C)C4=CC(=O)CC[C@]4(C)[C@H]3CC[C@@]21C
inactive: Potency (Es-2) | Potency (HeLa) | Potency (Hek293T) | Potency (JEG-3) | Potency (OV90) | Potency (PA-1) | Potency (Tov-21-G) | Potency (Tov112D) | activity, negative = cell killing [1, 8] -0.988% | activity, negative = cell killing [1, 2] -20.3% | activity, negative = cell killing [1, 3] 13.6%

CCCCC(CC)CN1CN(CC(CC)CCCC)CC(C)(N)C1 (configuration not stated)
inactive: Potency (Es-2) | Potency (HeLa) | Potency (Hek293T) | Potency (JEG-3) | Potency (OV90) | Potency (SKOV3) | Potency (Tov-21-G) | Potency (Tov112D) | activity, negative = cell killing [1, 8] -6.58% | activity, negative = cell killing [1, 2] -11% | activity, negative = cell killing [1, 3] -24%

COc1cc(C)nc(-n2nc(C)cc2OC)n1
inactive: Potency (Es-2) | Potency (HeLa) | Potency (Hek293T) | Potency (JEG-3) | Potency (OV90) | Potency (PA-1) | Potency (Tov-21-G) | Potency (Tov112D) | activity, negative = cell killing [1, 8] 16.5% | activity, negative = cell killing [1, 2] 1.89% | activity, negative = cell killing [1, 3] -16% | activity, negative = cell killing [1, 4] -15.4%

O=C(c1ccc(F)cc1)C1CCN(CCn2c(=S)[nH]c3ccccc3c2=O)CC1
active: Potency ([1]; tumour line A) 12.6 µM | Potency ([1]; tumour line C) 20.6 µM
inactive: Potency (Es-2) | Potency (HeLa) | Potency (Hek293T) | Potency (JEG-3) | Potency (OV90) | Potency (SKOV3) | Potency (Tov-21-G) | Potency (Tov112D) | activity, negative = cell killing [1, 5] -29.1%

CN1CCN(C2=Nc3ccccc3Sc3ccc(Cl)cc32)CC1
active: Potency ([1]; tumour line A) 7.94 µM | Potency ([1]; tumour line D) 17.8 µM
inactive: Potency (Es-2) | Potency (HeLa) | Potency (Hek293T) | Potency (JEG-3) | Potency (OV90) | Potency (SKOV3) | Potency (Tov-21-G) | Potency (Tov112D) | activity, negative = cell killing [1, 6] -6.22%

NS(=O)(=O)c1cc(C(=O)O)cc(N2CCCC2)c1Oc1ccccc1
inactive: Potency (Es-2) | Potency (HeLa) | Potency (Hek293T) | Potency (JEG-3) | Potency (OV90) | Potency (PA-1) | Potency (Tov-21-G) | Potency (Tov112D) | activity, negative = cell killing [1, 8] 0.209% | activity, negative = cell killing [1, 2] -9.72% | activity, negative = cell killing [1, 3] -3.36% | activity, negative = cell killing [1, 4] -12.4%

COc1cc(NS(=O)(=O)c2ccc(N)cc2)ncn1
inactive: Potency (Es-2) | Potency (HeLa) | Potency (Hek293T) | Potency (JEG-3) | Potency (OV90) | Potency (PA-1) | Potency (Tov-21-G) | Potency (Tov112D) | activity, negative = cell killing [1, 8] 5.16% | activity, negative = cell killing [1, 2] 4.65% | activity, negative = cell killing [1, 3] -16.4%

O=[N+]([O-])c1cccc(S(=O)(=O)NCCNS(=O)(=O)c2cccc([N+](=O)[O-])c2)c1
inactive: Potency (Es-2) | Potency (HeLa) | Potency (Hek293T) | Potency (JEG-3) | Potency (OV90) | Potency (PA-1) | Potency (Tov-21-G) | Potency (Tov112D) | activity, negative = cell killing [1, 5] -14.3% | activity, negative = cell killing [1, 7] -9.35% | activity, negative = cell killing [1, 6] -36.6%

CC[C@H](c1ccc(O)cc1)[C@@H](CC)c1ccc(O)cc1
active: Potency ([1]; tumour line A) 14.1 µM
inactive: Potency (Es-2) | Potency (HeLa) | Potency (JEG-3) | Potency (PA-1) | Potency (SKOV3) | Potency (Tov-21-G) | Potency (Tov112D) | activity, negative = cell killing [1, 8] -16.2% | activity, negative = cell killing [1, 2] 5.51% | activity, negative = cell killing [1, 3] -30%

C[N+]1(CC2COC(c3ccccc3)(C3CCCCC3)O2)CCCCC1 (configuration not stated)
inactive: Potency (Es-2) | Potency (HeLa) | Potency (Hek293T) | Potency (JEG-3) | Potency (SKOV3) | Potency (Tov-21-G) | Potency (Tov112D)

Nc1nc(Cl)nc2c1ncn2[C@@H]1O[C@H](CO)[C@@H](O)[C@@H]1F
inactive: Potency (HeLa)
active: Potency (Es-2) 0.316 µM | Potency (JEG-3) 11.2 µM | Potency (OV90) 0.398 µM | Potency (PA-1) 1.26 µM | Potency (Tov112D) 0.316 µM

CCOc1ccccc1OCCN[C@H](C)Cc1ccc(OC)c(S(N)(=O)=O)c1
active: Potency ([1]; tumour line A) 35.5 µM
inactive: Potency (Es-2) | Potency (HeLa) | Potency (Hek293T) | Potency (JEG-3) | Potency (PA-1) | Potency (SKOV3) | Potency (Tov-21-G) | Potency (Tov112D) | activity, negative = cell killing [1, 5] -15.7% | activity, negative = cell killing [1, 7] -16.9% | activity, negative = cell killing [1, 6] -16.6%

CC1(COc2ccc(CC3SC(=O)NC3=O)cc2)CCCCC1 (configuration not stated)
inactive: Potency (Es-2) | Potency (HeLa) | Potency (Hek293T) | Potency (JEG-3) | Potency (PA-1) | Potency (SKOV3) | Potency (Tov-21-G) | Potency (Tov112D)

Cc1cc(CC(=O)O)c(C)n1-c1ccc(Cl)cc1
inactive: Potency (Es-2) | Potency (HeLa) | Potency (JEG-3) | Potency (OV90) | Potency (PA-1) | Potency (SKOV3) | Potency (Tov-21-G) | Potency (Tov112D) | activity, negative = cell killing [1, 5] -14.5% | activity, negative = cell killing [1, 7] 3.83%
active: Potency ([1]; tumour line A) 25.1 µM
